The source made the active and inactive calls. Rule for the calls: active = hit-call score of the fitted dose curve at least 0.9, where 1 is the maximum; inactive = score below 0.9.

The experiment can be described thus: ATG_ERE_CIS: Attagene CIS-FACTORIAL HepG2 Assay for Estrogen Response Element (ERE) (AID 2282940). To be noted: HepG2 ERE cis-reporter, Attagene RNA transcript; actives raise or lower the signal. The method, then:
ATG_CIS is a cell-based, multiplexed-readout assay that uses HepG2, a human liver cell line, with measurements taken at 24 hours after chemical dosing in a 24-well plate.ATG_ERE_CIS is one of 52 assay component(s) measured or calculated from the ATG_CIS assay. It is designed to make measurements of mRNA induction, a form of inducible reporter, as detected with fluorescence intensity signals by Reverse transcription polymerase chain reaction (RT-PCR) and Capillary electrophoresis technology.Data from the assay component ATG_ERE_CIS was analyzed into 1 assay endpoint. This assay endpoint, ATG_ERE_CIS, was analyzed with bidirectional fitting relative to DMSO as the negative control and baseline of activity. Using a type of inducible reporter, measures of mRNA for gain or loss-of-signal activity can be used to understand the reporter gene at the transcription factor-level as they relate to the gene ESR1. Furthermore, this assay endpoint can be referred to as a primary readout, because this assay has produced multiple assay endpoints where this one serves a reporter gene function. To generalize the intended target to other relatable targets, this assay endpoint is annotated to the nuclear receptor intended target family, where the subfamily is steroidal.
Human liver HepG2 cells are transiently transfected with multiple reporter transcription units (MRTUs) in 6-well plates using FuGene 6 reagent (Roche; 3 ml FuGene/1 mg DNA). The MRTU constructs are regulated by a cis-regulating element (promoter). […] A major difference between the CIS and TRANS system is that in CIS activities of endogenous TFs are measured, whereas the TRANS assay evaluates changes in activities of exogenous, chimeric NR-Gal4 proteins. […] At the end of 24 hour incubation, total RNA was isolated using TriZol reagent (Invitrogen). The isolated RNA is then reverse-transcribed using oligo(dT) primer and Mo-MLV reverse transcriptase (Invitrogen) with DNAse I (Ambion) treatment for 30 min. The one-tenth of the produced cDNA was amplified by PCR using Taq DNA polymerase (Invitrogen) and two reporter sequence-specific primers. The PCR products were fluorescently labeled by primer extension with 6-arboxyfluorescein (6-FAM) 5'-labeled reporter sequence-specific primer (2 min at 95 C, 20 s at 68 C and 10 min at 72 C) and these products were digested with 5U of HpaI (New England Biolabs) for 2h at 37 C. The fragments were purified using Qiaquick PCR columns (Qiagen), analyzed on an ABI 3130xL genetic analyzer (Applied Biosystems) with peak positions identified by using a set of X-rhodamine (ROX)-labeled MapMarker1000 molecular weight standards (BioVentures). The raw capillary electrophoresis data was processed using Attagraph software (Attagene).
`COP(=O)(OC)SCn1c(=O)oc2cc(Cl)cnc21`: the molecule was classed as inactive.

Take `O=[N+]([O-])c1cc(C(F)(F)F)c(Cl)c([N+](=O)[O-])c1Nc1ncc(C(F)(F)F)cc1Cl`: the call was inactive.

On to `CC[C@H](C)[C@H]1O[C@]2(C=C[C@@H]1C)C[C@@H]1C[C@@H](C/C=C(\C)[C@@H](O[C@H]3C[C@H](OC)[C@@H](O[C@H]4C[C@H](OC)[C@@H](NC)[C@H](C)O4)[C@H](C)O3)[C@@H](C)/C=C/C=C3\CO[C@@H]4[C@H](O)C(C)=C[C@@H](C(=O)O1)[C@]34O)O2`, for which the result was inactive.

`COP(=O)(OC)OC(Br)C(Cl)(Cl)Br` (stereo unspecified): the call was inactive.

Turning to `Cc1cc(C2CC2)nc(Nc2ccccc2)n1`, the AC50 was 12.8 µM (active).

In the case of `CSc1nc(NC(C)C)nc(NC(C)C)n1`, the result was inactive.

`CNC(=O)ON=C(SC)C(=O)N(C)C`: the half-maximal activity concentration (AC50) was 15.7 µM (active).

For the molecule `CNC(=O)Oc1cccc2c1OC(C)(C)O2`, the AC50 is 29.5 µM (active).

Turning to `CCc1cccc(CC)c1N(COC)C(=O)CCl`, the result was inactive.

`Nc1c(Cl)cc([N+](=O)[O-])cc1Cl`: the AC50 is 28.2 µM (active).

With `CCCCOC(=O)[C@@H](C)Oc1ccc(Oc2ccc(C#N)cc2F)cc1`, the result was inactive.

Usually AC50 stands for the concentration giving half of the maximal activity seen.

(Values after PubChem BioAssay (EPA / NIEHS).)
